Compound activity as filed in PubChem.
SMN2 splice up – enhancers of SMN2 splice variant expression | Potency, µM (highest dose often 46.1 µM), hits mostly activators | HEK293 SMN2-luciferase splicing reporter, luminescence, 30-36 h | AID 1458 | 210,000 tested, 2.8% active; further: nearly all actives have a fitted effect of over 55% in size
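HEK293 cells carry an SMN2 […]–luciferase reporter in which exon 7 inclusion puts luciferase in frame. Cells were plated 10-12 h before compound addition, then incubated 30-36 h at 37C. ONE-Glo luminescence was read; sodium butyrate at 4.5 mM final served as control.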
ELG1 DNA repair – ELG1-dependent DNA repair inhibition; HEK293T ELG1-luciferase reporter, luminescence, 16 h; DNA damage induced by 5-fluorouridine; 330,000 tested, 2.3% active; AID 504467; Potency, µM (top dose mostly 46.1 µM), usual class: inhibitors; further: nearly all actives have a fitted effect of over 55% in size
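5-Fluorouridine DNA damage + compound/DMSO, 2,000 cells/well, 16 h, 37 °C/5% CO2. ONE-Glo, 30 min RT, luminescence. Readout = decrease in reporter signal.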
NPC1 promoter act – activates the NPC1 promoter | Huh7 NPC1 promoter luciferase reporter, 24 h | Potency, µM (highest dose often 9.22 µM), most hits filed as activators | 320,000 tested, 2.4% active | AID 485313; further: nearly all actives have a fitted effect of over 60% in size
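Readout is luciferase luminescence, reflecting NPC1 promoter activation in stably transfected Huh7 cells after 24 h compound exposure at 37 °C in reduced-serum medium with 10% FBS.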
FLuc counter – firefly luciferase modulation, counter-screen for miR-21 project; purified FLuc, Km substrates, luminescence inhibition; Potency, µM (doses to about 57.5 µM), most hits filed as inhibitors; 360,000 tested, 6.9% active; further: nearly all actives have a fitted effect of over 55% in size
Target sequence (P08659 whole entry, looked up): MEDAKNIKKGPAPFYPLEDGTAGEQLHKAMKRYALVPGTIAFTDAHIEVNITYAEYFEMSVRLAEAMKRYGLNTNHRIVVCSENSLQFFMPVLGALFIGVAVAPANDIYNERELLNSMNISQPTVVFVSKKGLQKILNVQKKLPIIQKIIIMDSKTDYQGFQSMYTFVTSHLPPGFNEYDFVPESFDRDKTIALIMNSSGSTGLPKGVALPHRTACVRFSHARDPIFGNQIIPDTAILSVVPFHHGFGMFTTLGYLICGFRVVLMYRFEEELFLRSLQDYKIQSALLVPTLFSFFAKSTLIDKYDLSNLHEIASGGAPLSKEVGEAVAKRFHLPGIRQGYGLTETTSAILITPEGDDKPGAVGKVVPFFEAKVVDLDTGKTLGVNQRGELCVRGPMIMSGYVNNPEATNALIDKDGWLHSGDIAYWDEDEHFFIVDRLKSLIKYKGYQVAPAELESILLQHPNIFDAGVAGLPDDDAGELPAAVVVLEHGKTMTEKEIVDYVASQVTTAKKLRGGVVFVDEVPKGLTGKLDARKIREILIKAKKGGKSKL
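Biochemical qHTS of compounds, final roughly 60 µM downward over six points, against 10 nM purified firefly luciferase using Km concentrations of substrates (10 uM D-luciferin, 10 uM ATP) in Tris acetate pH 7.5 buffer; luminescence output.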
Rab9 promoter act – activates the Rab9 promoter; Huh7 Rab9 promoter-luciferase reporter, luminescence, 24 h; Potency, µM (series often up to 9.22 µM), hits mostly activators; 320,000 tested, 2.8% active; further: nearly all actives have a fitted effect of over 60% in size
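Huh7 cells stably carrying Rab9 promoter–luciferase reporter, plated 1500 cells/well, compound added after 2 h and incubated 24 h at 37 °C; luciferase luminescence then read after 10 min with detection reagent.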
ELG1 genotoxic – induces genotoxicity in HEK293T cells with luciferase-tagged ELG1; AID 504466; 330,000 tested, 1.3% active; Potency, µM (top dose mostly 46 µM), most hits filed as activators; HEK293T ELG1-luciferase reporter, luminescence, 16 h; further: nearly all actives have a fitted effect of over 60% in size
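Cells (2,000/well) expressing the ELG1-luciferase fusion are dosed by pin tool and kept 16 hr at 37 °C, 5% CO2. Signal comes from ONE-Glo luciferase reagent after 30 min at room temperature.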
A number is an active result; 0 = inactive; ? = inconclusive; - = not tested or not shown; [ ] = remark or other dose. A selection: hits, their analogues and other compounds. The true share with any hit is near 9.2%. The call rests on the fitted dose curve; in most records, active means well fitted curve in the direction sought with a large enough effect; inconclusive means small, poorly fitted or top-dose-only effect, or another doubt; inactive means no such curve, though single readings can be large; an effect the other way counts as inactive or inconclusive.

SMILES | SMN2 splice up | ELG1 DNA repair | NPC1 promoter act | FLuc counter | Rab9 promoter act | ELG1 genotoxic
Cc1ccccc1CNC(=O)C(=O)NCCC1CCCCN1S(=O)(=O)c1cccs1 (stereo not given) | - | ? | 0 | 0 | 0 | 0
Cc1ccc(-c2nc3nc(C)cc(N4CCN(c5cccc(C)c5C)CC4)n3n2)cc1 | 0 | - | - | 0 | - | -
O=C(NCc1ccco1)c1sc2ccccc2c1Cl | ? | ? | 0 | 21µM | ? | ?
Cc1csc(SCC(=O)Nc2nccs2)n1 | - | ? | 0 | 0 | 0 | 0
CNC(=O)c1ccccc1 | 0 | - | - | - | - | -
C#CCOCCOCCOCCNc1nc(N2CCN(C(=O)CCCCCCCCCCNC(=O)[C@H](CCCCN)n3cc(C)nn3)CC2)nc(N2CCN(C(=O)CCCCCCCCCCNC(=O)[C@@H]([C@H](C)O)n3cc(C)nn3)CC2)n1 | - | 14.1µM | 0 | 0 | 0 | 0
O=C(Nc1cccc(Cl)c1)Nc1cccc(C(=O)O)c1 | - | ? | 0.316µM | 0.477µM | 0.355µM | 0
CN1CCN(C(=O)c2cnn3c(C(F)(F)F)cc(-c4ccc5c(c4)OCO5)nc23)CC1 | - | 5.8µM | 0 | 0 | 0 | ?
Cc1oc(-c2cccc(Cl)c2)nc1CN(C)C1CCOC1 (stereo not given) | - | 0 | 0 | 0 | 0 | 0
O=C(CCCN1C(=O)c2cccc3cccc(c23)C1=O)NC1CCS(=O)(=O)C1 (stereo not given) | - | 0 | 0 | 4.8µM | 0 | 0
O=C(c1cc(-c2ccccc2)on1)N1CCCC1 | 11µM | ? | 0.79µM | 9.5µM | 0.89µM | 1.6µM
CCOC(=O)c1ccc(NC(=O)c2sc3ccccc3c2Cl)cc1 | 0 | - | - | 0 | - | -
Cc1ccc(NC(=O)Cc2nnc(SCC(=O)Nc3ccccc3)n2C)cc1 | 0 | 0 | 0 | 19µM | 0 | 0
Cc1ccc(NC(=O)c2nsc(Cl)c2Cl)cc1 | - | ? | 3.5µM | 1.7µM | 2.8µM | ?
Cc1cc2oc(C(=O)Nc3ccc(S(N)(=O)=O)cc3)cc(=O)c2cc1C | 0 | - | - | 0 | - | -
COc1cc(NC(=O)CSc2nc3ncccc3o2)cc(OC)c1 | - | - | - | 0 | - | -
C=CCCC(=O)Nc1nc(C)c(-c2csc(Nc3cc(Cl)ccc3OC)n2)s1 | 0 | ? | 0 | 0 | 0 | 0
Cc1cccc(NC(=O)N2CCC(CN3CCOCC3)CC2)c1C | - | - | - | 0 | - | -
CC(C)CN1C(=O)c2ccc(C(=O)Nc3nccs3)cc2C1=O | 0 | ? | ? | 6.75µM | ? | ?
CC(C)c1cc(C(=O)NC2CCCCC2)no1 | 11µM | ? | ? | 17µM | ? | ?
O=C(N/N=C/c1ccc[nH]1)c1ccc(O)cc1 | - | ? | 0 | ? | 0 | 0
COc1ccc(-n2nnc(-c3nc(-c4ccc5c(c4)OCO5)no3)c2C)cc1Cl | - | - | - | 0 | - | -
O=C(Nc1nc2ccccc2[nH]1)c1cccc(F)c1 | - | ? | ? | 3µM | ? | 2.9µM
CCOC(=O)CCCNC(=O)CN1CCC(c2nc3ccccc3s2)CC1 | - | 0 | 0 | 0 | 0 | 0
Cc1cc(C)c(C(CC(=O)c2cccs2)C(C#N)C#N)c(C)c1 (stereo not given) | ? | ? | ? | 12µM | 3.55µM | 18.4µM
SMILES | SMN2 splice up | ELG1 DNA repair | NPC1 promoter act | FLuc counter | Rab9 promoter act | ELG1 genotoxic
CCOC(=O)CCCCCC(=O)Nc1ccc2c(c1)CC(=O)N([C@H](C)CO)C[C@@H](C)[C@H](CN(C)Cc1ccc3c(c1)OCO3)O2 | - | 0 | - | - | - | 0
Fc1ccc(Nc2nc(N/N=C/c3ccco3)nc(N3CCCCC3)n2)cc1 | 0 | ? | 0 | 27µM | 0 | 0
Cc1ccc(N=CNc2ccc(C)cc2C)c(C)c1 | - | 0 | 0 | 15.1µM | 0 | 0
Cc1cc2nc(-c3ccc(SCC(=O)Nc4nccs4)nc3)[nH]c2cc1C | ? | ? | 3.5µM | ? | 2.5µM | ?
Cn1cc(Cl)c(C(=O)OCC(=O)Nc2nc(-c3ccc(Br)cc3)cs2)n1 | 16µM | ? | 0 | ? | 0 | 0
Cc1cc(C(=O)NCc2ccccc2Cl)c2ccccc2n1 | - | 0 | 0 | ? | 0 | 0
Cc1ccn2cc(-c3ccc(S(=O)(=O)N4CCOCC4)cc3)nc2c1 | 0 | ? | ? | ? | ? | 0
O=C(N/N=C/c1ccccn1)c1ccc([N+](=O)[O-])cc1Cl | - | ? | 0 | 19µM | 0 | 0
COc1cc(/C=N/N2CCOCC2)ccc1OCc1ccc(Cl)cc1 | 11.2µM | ? | 0 | 10.7µM | 0 | ?
Cc1cc(C(=O)COC(=O)c2cccn2C)c(C)n1Cc1ccco1 | ? | ? | 0.79µM | 0.6µM | 0.63µM | 0.41µM
Cc1cc(NCc2ccccn2)ccc1Br | 0 | ? | ? | 15.1µM | ? | 0
COc1cc2c(cc1NC(=O)C(C)Sc1cccc[n+]1[O-])oc1ccccc12 (stereo not given) | 10µM | ? | ? | ? | ? | 0
COC(=O)c1sccc1NC(=O)CSc1nnnn1-c1ccccc1C | 0 | 18.4µM | 0 | 0 | 0 | 0
CCOc1ccc(C(=O)N2CCCC(c3nc(-c4cccs4)no3)C2)cc1 (stereo not given) | - | 0 | 0 | 21µM | 0 | 0
OC1CCC(NC(=S)Nc2ccc(SC(F)F)cc2)CC1 (stereo not given) | 15.8µM | ? | ? | 21.3µM | ? | ?
O=C(Nc1ncc(Cc2cccc([N+](=O)[O-])c2)s1)c1ccco1 | - | 0 | 0 | ? | ? | 0
CCOc1ccc(NCC(=O)Nc2ccc(C)cc2C)cc1 | 0 | 0 | 0 | 0[2.3 µM] | 0 | 0
COc1ccc(-c2nnc3sc(COc4ccc(C)cc4)nn23)cc1 | 0 | 0 | 0 | ? | 0 | 0
N#Cc1ccccc1OCCCN1CCC(Cc2ccccc2)CC1 | - | 0 | 0 | 0 | 0 | 0
O=C(Nc1ccc(Br)c(C(F)(F)F)c1)c1ccccc1 | 0 | ? | 0 | 19µM | 0 | 0
CN(C)c1ccc(CNC(=O)CCCN2C(=O)CCn3nc(-c4cn(C)c5ccccc45)cc32)cc1 | - | - | - | 0 | - | -
CNS(=O)(=O)c1ccc(NC(=O)c2ccccn2)cc1 | 20µM | ? | ? | 15µM | 2.8µM | ?
COc1ccc(/C=C/C(=O)Oc2ccc(/C=N/NC(=O)c3ccncc3)cc2)cc1 | - | 0 | 0 | 0 | 0 | 0
C=CCOc1ccc(/C=C/C(=O)OCC(=O)N2CCN(C(C)=O)CC2)cc1 | - | 0 | - | - | - | 0
CC(Sc1nnnn1-c1ccc(O)cc1)C(=O)NC1CCCCC1C (stereo not given) | - | 0 | 0 | 0 | 0 | 0
Cc1ccc(/C=N/NC(=O)CNC(=O)c2cccs2)o1 | 0 | 0 | 0 | 0 | 0 | 0
CCOc1ccc(CNC(=S)N/N=C\c2ccc([N+](=O)[O-])cc2)cc1 | 0 | 0 | 0 | 0 | 0 | ?
COc1ccccc1C(=O)C1CCCN(C(=O)c2cnn(C(C)C)c2)C1 (stereo not given) | - | 0 | 0 | 0 | 0 | 0
Cc1nc(C)c(-c2ccc(SCC(=O)Nc3cccc(F)c3)nn2)s1 | - | ? | 0 | ? | 0 | 0
